# Article PMC7862700, “An all-to-all approach to the identification of sequence-specific readers for epigenetic DNA modifications on cytosine”
# Tests used:
# Assay in all cases: DAPPL (digital affinity profiling via proximity ligation, sequencing); 10 mM Tris-HCl pH 7.5, 50 mM NaCl, 1 mM DTT, 4% glycerol, room temperature, 30 min; GST-TFs on glutathione beads, 16-mer random dsDNA library, 0.1% formaldehyde crosslink after washing; high values mean tight binding
# Settings in all cases: protein: recombinant; tags: N-terminal GST; dsDNA, one strand shown
# FLI1 = target: T1, FLI1 (Homo sapiens, UniProt Q01543 1-452)
# T1 sequence: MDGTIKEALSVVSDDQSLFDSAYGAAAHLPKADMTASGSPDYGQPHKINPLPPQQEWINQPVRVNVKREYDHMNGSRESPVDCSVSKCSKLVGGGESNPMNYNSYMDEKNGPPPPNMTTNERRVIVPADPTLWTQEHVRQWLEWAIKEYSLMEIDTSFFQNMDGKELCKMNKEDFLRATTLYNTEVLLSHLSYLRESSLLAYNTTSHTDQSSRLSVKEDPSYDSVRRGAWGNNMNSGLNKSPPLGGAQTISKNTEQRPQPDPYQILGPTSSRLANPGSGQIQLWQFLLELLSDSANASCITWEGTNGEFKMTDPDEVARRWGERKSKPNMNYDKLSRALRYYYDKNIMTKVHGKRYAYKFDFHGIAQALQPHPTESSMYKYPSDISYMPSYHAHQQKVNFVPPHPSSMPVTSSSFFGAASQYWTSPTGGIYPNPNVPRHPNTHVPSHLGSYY
# Summary of the method: (§1)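 Yeast served to express human transcription factors as GST fusions, which were then captured on glutathione beads and labelled with DNA barcodes. Pooled with a tag-only sample, they were incubated with 200 nmole of a 16-mer random double-stranded DNA library for 30 min at room temperature in Tris/NaCl/DTT/glycerol buffer, washed, crosslinked with 0.1% formaldehyde, ligated by proximity, amplified by PCR and sequenced. Dividing each hexamer's read frequency for a factor by its frequency for the tag-only sample gives the binding signal.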
# ELK1 = target: T2, ELK1 (Homo sapiens, UniProt P19419 1-428)
# T2 sequence: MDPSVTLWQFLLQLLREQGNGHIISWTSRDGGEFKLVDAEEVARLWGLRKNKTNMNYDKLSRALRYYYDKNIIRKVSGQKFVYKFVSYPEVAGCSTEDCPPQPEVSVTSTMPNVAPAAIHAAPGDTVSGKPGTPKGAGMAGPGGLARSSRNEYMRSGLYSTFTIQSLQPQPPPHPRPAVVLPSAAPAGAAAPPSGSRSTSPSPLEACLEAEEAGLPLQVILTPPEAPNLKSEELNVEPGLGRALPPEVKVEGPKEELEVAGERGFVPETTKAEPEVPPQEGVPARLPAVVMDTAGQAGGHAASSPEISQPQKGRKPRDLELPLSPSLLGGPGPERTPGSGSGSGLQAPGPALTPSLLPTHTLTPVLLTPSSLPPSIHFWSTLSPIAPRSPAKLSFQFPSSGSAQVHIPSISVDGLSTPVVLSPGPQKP
# Summary of the method: as §1
# GABPA = target: T3, GABPA (Homo sapiens, UniProt Q06546 1-454)
# T3 sequence: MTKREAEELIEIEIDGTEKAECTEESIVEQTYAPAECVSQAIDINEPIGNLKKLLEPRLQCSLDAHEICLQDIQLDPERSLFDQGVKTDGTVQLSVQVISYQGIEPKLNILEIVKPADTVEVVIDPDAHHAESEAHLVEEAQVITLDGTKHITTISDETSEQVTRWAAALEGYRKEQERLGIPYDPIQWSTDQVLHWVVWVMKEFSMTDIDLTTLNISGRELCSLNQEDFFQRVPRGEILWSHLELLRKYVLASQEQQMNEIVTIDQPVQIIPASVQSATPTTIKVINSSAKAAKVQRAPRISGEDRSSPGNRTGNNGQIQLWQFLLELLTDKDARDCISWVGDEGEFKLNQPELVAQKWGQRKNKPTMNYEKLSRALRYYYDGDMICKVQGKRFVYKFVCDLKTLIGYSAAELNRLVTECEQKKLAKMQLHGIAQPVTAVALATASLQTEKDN
# Summary of the method: as §1
# ELF1 = ELF1 (Homo sapiens, UniProt P32519 1-619)
# Chain of ELF1 (P32519 whole entry): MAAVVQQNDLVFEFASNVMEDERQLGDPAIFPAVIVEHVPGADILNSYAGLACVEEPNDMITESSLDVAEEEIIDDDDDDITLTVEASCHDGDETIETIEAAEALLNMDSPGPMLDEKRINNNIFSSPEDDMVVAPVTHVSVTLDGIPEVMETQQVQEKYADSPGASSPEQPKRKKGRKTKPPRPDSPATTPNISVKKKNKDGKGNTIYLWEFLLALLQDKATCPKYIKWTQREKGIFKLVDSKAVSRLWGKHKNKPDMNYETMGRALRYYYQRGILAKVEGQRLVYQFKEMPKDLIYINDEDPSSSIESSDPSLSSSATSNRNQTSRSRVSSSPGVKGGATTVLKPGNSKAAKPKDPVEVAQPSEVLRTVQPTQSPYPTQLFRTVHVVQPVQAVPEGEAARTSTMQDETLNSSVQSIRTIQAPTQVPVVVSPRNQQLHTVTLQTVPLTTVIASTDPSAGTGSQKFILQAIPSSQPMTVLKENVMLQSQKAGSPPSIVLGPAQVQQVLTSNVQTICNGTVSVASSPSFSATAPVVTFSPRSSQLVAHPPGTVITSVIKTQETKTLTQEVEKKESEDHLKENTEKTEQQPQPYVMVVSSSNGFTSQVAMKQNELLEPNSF
# Summary of the method: as §1
# EHF = target: T4, EHF (Homo sapiens, UniProt Q9NZC4 1-300)
# T4 sequence: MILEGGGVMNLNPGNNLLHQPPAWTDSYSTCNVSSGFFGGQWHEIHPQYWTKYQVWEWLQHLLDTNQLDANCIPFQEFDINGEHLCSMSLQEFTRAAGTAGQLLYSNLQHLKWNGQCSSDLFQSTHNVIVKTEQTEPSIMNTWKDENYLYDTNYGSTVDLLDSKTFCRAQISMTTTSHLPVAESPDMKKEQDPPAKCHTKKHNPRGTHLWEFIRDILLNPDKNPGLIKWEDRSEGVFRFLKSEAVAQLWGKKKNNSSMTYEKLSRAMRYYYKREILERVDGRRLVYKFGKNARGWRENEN
# Summary of the method: as §1
# SPIB = SPIB (Homo sapiens, UniProt Q01892 1-262)
# Chain of SPIB (Q01892 whole entry): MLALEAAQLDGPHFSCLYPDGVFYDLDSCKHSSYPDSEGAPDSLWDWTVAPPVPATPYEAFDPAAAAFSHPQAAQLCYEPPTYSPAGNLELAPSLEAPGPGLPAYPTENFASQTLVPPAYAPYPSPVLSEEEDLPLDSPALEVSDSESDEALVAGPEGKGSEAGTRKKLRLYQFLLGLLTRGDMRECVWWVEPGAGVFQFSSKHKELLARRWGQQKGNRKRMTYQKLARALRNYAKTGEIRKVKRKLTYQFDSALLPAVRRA
# Summary of the method: as §1
# ELK3 = target: T5, ELK3 (Homo sapiens, UniProt P41970 1-407)
# T5 sequence: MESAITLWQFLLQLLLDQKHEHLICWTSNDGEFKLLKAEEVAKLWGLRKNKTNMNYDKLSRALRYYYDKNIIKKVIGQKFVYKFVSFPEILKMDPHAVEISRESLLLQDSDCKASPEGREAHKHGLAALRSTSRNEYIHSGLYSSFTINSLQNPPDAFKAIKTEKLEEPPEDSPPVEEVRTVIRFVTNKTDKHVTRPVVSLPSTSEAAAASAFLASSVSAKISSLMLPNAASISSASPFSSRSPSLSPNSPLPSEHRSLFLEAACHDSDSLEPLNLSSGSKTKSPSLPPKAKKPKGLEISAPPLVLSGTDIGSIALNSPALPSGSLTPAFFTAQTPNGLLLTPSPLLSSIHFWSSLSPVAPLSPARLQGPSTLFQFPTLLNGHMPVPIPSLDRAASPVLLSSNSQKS
# Summary of the method: as §1
# ELK4 = target: T6, ELK4 (Homo sapiens, UniProt P28324-2 1-405)
# T6 sequence: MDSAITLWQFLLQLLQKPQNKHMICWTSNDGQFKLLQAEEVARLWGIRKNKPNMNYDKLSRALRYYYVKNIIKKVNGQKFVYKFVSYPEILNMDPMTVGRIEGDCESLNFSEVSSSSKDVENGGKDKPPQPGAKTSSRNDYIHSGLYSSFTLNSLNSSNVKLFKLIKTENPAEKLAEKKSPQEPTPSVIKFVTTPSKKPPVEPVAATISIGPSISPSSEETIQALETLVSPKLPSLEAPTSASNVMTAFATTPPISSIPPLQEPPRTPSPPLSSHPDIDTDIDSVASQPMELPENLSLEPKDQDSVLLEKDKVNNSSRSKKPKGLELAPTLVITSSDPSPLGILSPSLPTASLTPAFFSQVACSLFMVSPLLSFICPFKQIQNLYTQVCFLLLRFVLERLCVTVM
# Summary of the method: as §1
# ETV2 = target: T7, ETV2 (Homo sapiens, UniProt O00321 1-342)
# T7 sequence: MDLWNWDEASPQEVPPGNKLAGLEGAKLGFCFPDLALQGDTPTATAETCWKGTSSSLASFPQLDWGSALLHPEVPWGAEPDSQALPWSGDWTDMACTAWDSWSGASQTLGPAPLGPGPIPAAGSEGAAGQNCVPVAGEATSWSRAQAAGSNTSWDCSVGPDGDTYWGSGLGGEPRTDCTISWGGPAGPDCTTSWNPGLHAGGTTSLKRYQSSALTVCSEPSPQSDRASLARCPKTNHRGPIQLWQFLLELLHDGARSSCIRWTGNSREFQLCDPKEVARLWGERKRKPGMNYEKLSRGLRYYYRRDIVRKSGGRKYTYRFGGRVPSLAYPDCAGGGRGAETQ
# Summary of the method: as §1
# ERF = target: T8, ERF (Homo sapiens, UniProt P50548 1-548)
# T8 sequence: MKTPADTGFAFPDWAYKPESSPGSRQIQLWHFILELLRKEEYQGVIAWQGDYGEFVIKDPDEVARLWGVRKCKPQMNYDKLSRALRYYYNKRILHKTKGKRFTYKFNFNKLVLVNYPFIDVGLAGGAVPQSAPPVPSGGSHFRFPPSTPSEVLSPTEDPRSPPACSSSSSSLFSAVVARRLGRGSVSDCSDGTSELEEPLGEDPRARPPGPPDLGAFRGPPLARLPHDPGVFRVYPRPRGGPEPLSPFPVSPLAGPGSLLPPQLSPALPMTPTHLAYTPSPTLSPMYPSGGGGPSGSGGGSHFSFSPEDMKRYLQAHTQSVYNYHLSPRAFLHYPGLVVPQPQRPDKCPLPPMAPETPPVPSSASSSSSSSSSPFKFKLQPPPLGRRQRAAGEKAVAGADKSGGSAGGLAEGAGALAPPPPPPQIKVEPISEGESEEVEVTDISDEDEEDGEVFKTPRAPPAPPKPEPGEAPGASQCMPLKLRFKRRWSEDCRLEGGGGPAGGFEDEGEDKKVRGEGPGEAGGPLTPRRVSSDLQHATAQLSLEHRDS
# Summary of the method: as §1
# ETV3L = target: T9, ETV3L (Homo sapiens, UniProt Q6ZN32 1-361)
# T9 sequence: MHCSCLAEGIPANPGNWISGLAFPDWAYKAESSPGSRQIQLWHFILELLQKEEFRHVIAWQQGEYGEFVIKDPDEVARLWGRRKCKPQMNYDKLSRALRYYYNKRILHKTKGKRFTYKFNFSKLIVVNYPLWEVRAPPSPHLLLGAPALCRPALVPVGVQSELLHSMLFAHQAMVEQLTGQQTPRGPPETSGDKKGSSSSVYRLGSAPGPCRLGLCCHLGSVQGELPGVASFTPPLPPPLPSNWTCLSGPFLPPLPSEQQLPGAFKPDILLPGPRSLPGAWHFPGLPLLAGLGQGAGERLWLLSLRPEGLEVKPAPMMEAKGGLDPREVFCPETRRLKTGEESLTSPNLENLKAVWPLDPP
# Summary of the method: as §1
# ETS2 = target: T10, ETS2 (Homo sapiens, UniProt P15036 1-469)
# T10 sequence: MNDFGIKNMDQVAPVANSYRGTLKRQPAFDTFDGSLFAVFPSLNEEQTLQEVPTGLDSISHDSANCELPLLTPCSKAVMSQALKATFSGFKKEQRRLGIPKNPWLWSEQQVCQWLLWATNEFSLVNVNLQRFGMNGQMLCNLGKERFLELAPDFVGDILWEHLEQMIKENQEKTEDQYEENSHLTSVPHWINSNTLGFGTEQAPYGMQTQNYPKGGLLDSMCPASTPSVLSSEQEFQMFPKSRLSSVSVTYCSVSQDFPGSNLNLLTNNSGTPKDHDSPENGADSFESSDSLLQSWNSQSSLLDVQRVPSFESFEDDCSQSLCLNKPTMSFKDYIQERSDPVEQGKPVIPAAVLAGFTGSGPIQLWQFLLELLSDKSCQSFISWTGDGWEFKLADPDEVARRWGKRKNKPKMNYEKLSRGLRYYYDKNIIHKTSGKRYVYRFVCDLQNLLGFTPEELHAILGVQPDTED
# Summary of the method: as §1
# ETV7 = target: T11, ETV7 (Homo sapiens, UniProt Q9Y603 1-341)
# T11 sequence: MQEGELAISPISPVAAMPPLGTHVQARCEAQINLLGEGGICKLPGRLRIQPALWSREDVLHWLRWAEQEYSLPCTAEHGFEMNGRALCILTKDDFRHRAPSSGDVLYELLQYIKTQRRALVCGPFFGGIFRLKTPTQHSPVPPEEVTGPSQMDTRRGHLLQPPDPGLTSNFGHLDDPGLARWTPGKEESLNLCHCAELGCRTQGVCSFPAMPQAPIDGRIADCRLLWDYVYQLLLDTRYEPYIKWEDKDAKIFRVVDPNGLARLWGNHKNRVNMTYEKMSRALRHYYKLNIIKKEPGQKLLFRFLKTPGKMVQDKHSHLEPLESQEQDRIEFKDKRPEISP
# Summary of the method: as §1
# ETV6 = ETV6 (Homo sapiens, UniProt P41212 1-452)
# Chain of ETV6 (P41212 whole entry): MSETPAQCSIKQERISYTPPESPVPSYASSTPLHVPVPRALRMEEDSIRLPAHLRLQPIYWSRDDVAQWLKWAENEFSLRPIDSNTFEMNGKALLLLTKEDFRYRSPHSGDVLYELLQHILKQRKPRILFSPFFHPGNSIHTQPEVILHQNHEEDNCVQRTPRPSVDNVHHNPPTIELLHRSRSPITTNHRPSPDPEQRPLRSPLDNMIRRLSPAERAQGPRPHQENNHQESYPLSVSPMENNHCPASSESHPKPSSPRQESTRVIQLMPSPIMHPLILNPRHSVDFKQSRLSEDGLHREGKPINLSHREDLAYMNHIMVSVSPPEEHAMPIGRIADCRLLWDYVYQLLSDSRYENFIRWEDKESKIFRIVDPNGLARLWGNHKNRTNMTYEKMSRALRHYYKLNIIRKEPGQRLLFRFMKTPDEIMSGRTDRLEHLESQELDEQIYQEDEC
# Summary of the method: as §1
sequence,measurement,setting,value
GATTAA,binding signal,FLI1,"1.01 fold enrichment (6-mer frequency, TF over GST control)"
same,binding signal,ELK1,"1.04 fold enrichment (6-mer frequency, TF over GST control)"
same,binding signal,GABPA,"1.04 fold enrichment (6-mer frequency, TF over GST control)"
same,binding signal,ELF1,"1.02 fold enrichment (6-mer frequency, TF over GST control)"
same,binding signal,EHF,"1.01 fold enrichment (6-mer frequency, TF over GST control)"
same,binding signal,SPIB,"1.02 fold enrichment (6-mer frequency, TF over GST control)"
same,binding signal,ELK3,"1.13 fold enrichment (6-mer frequency, TF over GST control)"
same,binding signal,ELK4,"1.06 fold enrichment (6-mer frequency, TF over GST control)"
same,binding signal,ETV2,"1.11 fold enrichment (6-mer frequency, TF over GST control)"
same,binding signal,ERF,"1.04 fold enrichment (6-mer frequency, TF over GST control)"
same,binding signal,ETV3L,"1.1 fold enrichment (6-mer frequency, TF over GST control)"
same,binding signal,ETS2,"1.01 fold enrichment (6-mer frequency, TF over GST control)"
same,binding signal,ETV7,"1.01 fold enrichment (6-mer frequency, TF over GST control)"
same,binding signal,ETV6,"1.12 fold enrichment (6-mer frequency, TF over GST control)"
